Many of the other results were omitted from the sample, so hits are more common in it than they were.
Tg IFNy HTS – blocks Toxoplasma gondii growth in the presence of IFN-gamma. activity change, negative = inhibition, % (no concentration beside the values). Toxoplasma gondii growth in IFN-gamma-treated host cells; hits give low values. actives 3.8% (n = 69,000); in the data active = activity change below about -70%, passing the limit was not always enough;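 also: host cells are HeLa cells infected with Toxoplasma gondii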
Hits are given with their value; - = inactive; ! = not confirmed by another sample.

SMILES | Tg IFNy HTS
O=C(c1cc2cccnc2n(Cc2ccccc2F)c1=O)N(CCc1ccccc1)Cc1ccccc1 | -
CN(Cc1nccn1C)c1ccc(-c2nccn2C)nn1 | -
Cc1ccccc1NC(=O)CN(c1cc(Cl)ccc1C)S(C)(=O)=O | -
O=S(=O)(CCN1CCN(C(c2ccccc2)c2ccccc2)CC1)c1ccc(F)cc1 | -
COc1ncccc1C(Cc1ccsc1)NC(=O)Cn1cccnc1=O (stereo not drawn) | -
COc1ccc(Cl)cc1NC(=O)Cn1ncc2c(N3CCCC3)ncnc21 | -81
COc1ccccc1CN1CCc2cnn(C)c2C1COCC1CC1 (stereo not drawn) | -
CC(C)c1ccc(/C=C/C(=O)O)cc1 | -
CC(C)CN1C(=O)CCc2cc(NC(=O)CCc3ccccc3)ccc21 | -98
CCN(Cc1cc(Cl)ccc1OC)C(=O)C1(c2ccccc2)CC1 | -
CCN(CC)CCOC(=O)C(c1ccccc1)C1CCCCC1 (stereo not drawn) | -77!
CN(C)CC1(O)CCN(C(=O)c2cccc3ccnn23)C1 (stereo not drawn) | -
CC1(C)Oc2ccc3ccc(=O)oc3c2C(N2CCCCC2)C1O (stereo not drawn) | -
Cc1nc([C@@H]2C[C@H]3CCN(C(=O)c4cccs4)C[C@@H]3O2)no1 | -
Cc1oc(-c2cccc(Cl)c2)nc1CN1CCN(C(=O)Nc2ccc(F)cc2)CC1 | -
Cn1cc(-c2cnc(-c3ccccc3)nc2)cc1C(=O)NCCC#N | -
CCOc1cc(CCC(=O)N2CCCc3c(Cl)cc(Cl)c(O)c32)on1 | -87
Cc1cc(C(=O)Nc2cccc(-c3cn4ccsc4n3)c2)nc(N2CCOCC2)n1 | -
Cc1nc(-c2ccc(F)cc2)sc1CCNC(=O)c1ccccc1Br | -
Cc1ccc2c(c1)c(CNC(C)Cn1nc(C)cc1C)nn2C (stereo not drawn) | -
CCN(CC)C(=O)C(=O)Nc1cc(C(=O)N(CC)CC)ccc1Cl | -
COc1cccc(NC(=O)Nc2ccc(-c3nc(-c4ccc(C)cc4C)co3)cc2)c1 | -
CCCN1C(=O)CCc2cc(NC(=O)c3ccc(F)c(Cl)c3)ccc21 | -82
O=C(CN1C(=O)CCc2cc(Br)ccc21)NC1CCCc2ccccc21 (stereo not drawn) | -94.1
COc1cccc(CC(=O)N2CCc3nc(-c4ccc(F)cc4)nc(C)c3CC2)c1 | -
SMILES | Tg IFNy HTS
c1ccc(Cn2c3ccccc3c3ccccc32)cc1 | -
Cc1ccc(C)c(NC(=O)c2ccc(Nc3nnc(C)c4ccccc34)cc2)c1 | -88
CN1C(=O)CO[C@H]2CN(C(=O)c3cnc4ccccc4c3)C[C@@H]21 | -
CCNC(=O)c1nc(Nc2ccc(C)cc2)c2ccccc2n1 | -
COc1ccc(S(=O)(=O)N2CCc3nc(-c4ccccc4)sc3C2)cc1 | -
CCCS(=O)c1ccc2nc(NC(=O)OC)[nH]c2c1 (stereo not drawn) | -
CC(=O)N1CCC2(CC1)OC(=O)C(C)=C2C(=O)NC1CCN(Cc2ccccc2)CC1 | -
COc1ccc(OC)c(CNC(=O)c2nc(N3CCOCC3)c3ccccc3n2)c1 | -
Cc1ccc(-c2nc(CN3CCN(C(=O)NC4CCCCC4)CC3)c(C)o2)cc1 | -
COc1ccc(S(=O)(=O)N2CCc3nc(-c4cccc(OC)c4)sc3C2)cc1 | -
CN1CCN2CCN(S(=O)(=O)c3ccc(-c4cnco4)s3)CC2C1=O (stereo not drawn) | -
COc1ccc(C(=O)CC(=O)O)c2c1C=CC(C)(C)O2 | -
COC(=O)c1c(NCCc2cccs2)c2ccc(F)cc2[nH]c1=O | -
Fc1ccc(-c2nc(N3CCN(c4ccccn4)CC3)ncc2-c2ncc[nH]2)cc1 | -92
CCOc1ccccc1NC(=O)CC(=O)NC(C)c1nc2c(s1)CCCC2 (stereo not drawn) | -
C[C@@H]1CCCCO[C@H](CN(C)S(=O)(=O)c2ccccc2)[C@@H](C)CN([C@H](C)CO)C(=O)c2cc(NC(=O)Nc3ccc4c(c3)OCO4)ccc2O1 | -
Cc1ccc(NC(=O)Cn2ncc3c(N4CCCC4)ncnc32)cc1Cl | -
COc1ccc(NS(=O)(=O)c2ccc(NC(=O)c3cc4ccccc4o3)cc2)cc1 | -70.5
Cc1nn(C)cc1CN1CC[C@@H]2OCCN(Cc3ccncc3)[C@@H]2C1 | -
CS(=O)(=O)CCNCc1ccc(-c2ccc3ncnc(Nc4ccc(OCc5cccc(F)c5)c(Cl)c4)c3c2)o1 | -81
Cc1cc(C)n(-c2cccc(C(=O)NCC(C)n3nc(C)c(C)c3C)c2)n1 (stereo not drawn) | -
Cc1ccc(C)c(-c2noc(-c3c(O)c4cc(F)ccc4n(C)c3=O)n2)c1 | -
O=C(NC1CCc2[nH]ncc2C1)c1cccc(CC2CCNCC2)c1 (stereo not drawn) | -
CC(C)CCN1C2(CCN(C(=O)Cc3cccnc3)C2)c2ccccc2S1(=O)=O (stereo not drawn) | -
COC(=O)Nc1nc2ccc(C(=O)c3ccccc3C(=O)OC(C)C)cc2[nH]1 | -101
SMILES | Tg IFNy HTS
O=C(c1ccc(-c2cccc3ccnn23)cc1)C1CC1 | -
O=c1c(O)c(-c2ccccc2)oc2cc(O)cc(O)c12 | -
O=C(O)c1cc(-c2ccccc2)c(C(F)(F)F)s1 | -
Cc1onc(-c2c(F)cccc2Cl)c1-c1nnc(-c2ccc(C(F)(F)F)cc2)o1 | -99
C=C1SC(Nc2c(C)cccc2C)=NC12CCCCC2 | -81.1
O=C(CSc1nc2ccccc2o1)c1ccc2c(c1)OCCO2 | -
O=[N+]([O-])c1cc(/C=N/n2cnnc2)ccc1N1CCCC1 | -90
CCOc1ccc(-c2nc3c(s2)CN(S(=O)(=O)c2ccccc2)CC3)cc1 | -
O=C(c1ccc(Br)cc1)N1CCc2c([nH]c3ccccc23)C1c1ccccc1 (stereo not drawn) | -
CN1CCN(CCCN(C)CC(C)(C)c2ccc(Cl)cc2)CC1 | -
COc1ccc(S(=O)(=O)N2CCc3nc(-c4ccc(OC)c(OC)c4)sc3C2)cc1 | -
Cc1ccc(-c2nc3c(s2)CN(C(=O)NCc2ccccc2)CC3)cc1 | -
COc1ccc(-c2nc3c(s2)CN(S(=O)(=O)c2cccc(C)c2)CC3)cc1OC | -88.8
NC(=O)CCn1cc(CN2CCOC3(CNCCOC3)C2)c2ccccc21 (stereo not drawn) | -
COc1ccc(-n2c(=O)c(C(=O)Nc3ccc(C)c(C)c3)c(O)c3cccnc32)cc1 | -
C[C@H]1CCCCO[C@H](CN(C)S(=O)(=O)c2ccccc2)[C@@H](C)CN([C@@H](C)CO)C(=O)c2cc(NC(=O)Nc3ccc4c(c3)OCO4)ccc2O1 | -90.9
CC1CCN(S(=O)(=O)c2ccc3c(c2)CCC(=O)N3CC(=O)Nc2ccc(F)c(F)c2)CC1 | -
Clc1cc2c(cc1-c1nccn1-c1ccc(Oc3nn[nH]n3)cc1)OCO2 | -
Fc1ccc(N2CCCN(Cc3ccc4nonc4c3)CC2)cc1 | -
N#Cc1ccc(OCc2ccc(C(F)(F)F)cc2)cc1 | -81
O=C(Cn1ncc2c(N3CCCCC3)ncnc21)NCCCc1ccccc1 | -
CC(C)Cc1ccc(C(C)c2nnc(-c3ccc(Cl)cc3)o2)cc1 (stereo not drawn) | -
Cc1nc2n(n1)CCN(C(=O)c1cnn3cccnc13)C2 | -

From PubChem
